In all, about 340,000 compounds went through this assay and about 490 (0.14%) were called active. Rule as the data show it: active = inhibition above about 12%; inconclusive = no clear call, values can overlap the other calls; inactive = below about 7.3%. The entries come from a sample that favours actives as a whole.

For orientation: inhibition means the change of the read-out against control, counted positive when it falls.

For this test, the target named is Kelch-like ECH-associated protein 1 (Homo sapiens) (UniProt Q14145). As to the kind of experiment: disruptors of Keap1 binding to Nrf2 – biochemical, fluorescence polarization, single point, primary screen (AID 504523).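 Also: human Keap1 Kelch domain with fluorescein labeled Nrf2 9mer peptide probe; 0% = neutral control wells and 100% = peptide positive control.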 The settings on record: Keap1 Kelch-Nrf2 peptide fluorescence polarization, 1536-well; at 9.4 µM; hits give high values. Background: In fluorescence polarisation assays a small probe gives low polarisation when free and higher when bound to something large.
Chain of Kelch-like ECH-associated protein 1 (Homo sapiens) (Q14145 whole entry, looked up, the tested form may be a part): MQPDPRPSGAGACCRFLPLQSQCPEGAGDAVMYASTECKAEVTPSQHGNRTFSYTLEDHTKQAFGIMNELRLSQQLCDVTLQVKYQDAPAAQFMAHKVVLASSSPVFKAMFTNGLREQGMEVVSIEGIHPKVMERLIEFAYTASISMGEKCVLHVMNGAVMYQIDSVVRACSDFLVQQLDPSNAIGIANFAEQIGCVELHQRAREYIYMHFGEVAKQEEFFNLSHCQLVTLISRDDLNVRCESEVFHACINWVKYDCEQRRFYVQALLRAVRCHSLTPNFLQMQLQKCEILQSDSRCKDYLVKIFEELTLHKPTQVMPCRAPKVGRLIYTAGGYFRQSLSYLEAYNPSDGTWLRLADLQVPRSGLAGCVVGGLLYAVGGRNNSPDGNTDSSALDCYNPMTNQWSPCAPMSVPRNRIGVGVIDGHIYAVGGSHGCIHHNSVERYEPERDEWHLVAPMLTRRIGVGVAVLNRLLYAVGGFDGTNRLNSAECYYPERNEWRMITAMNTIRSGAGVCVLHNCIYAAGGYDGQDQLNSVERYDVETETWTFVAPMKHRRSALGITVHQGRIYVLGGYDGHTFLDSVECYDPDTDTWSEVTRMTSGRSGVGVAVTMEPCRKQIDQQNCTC
For `CC(C)(C)c1ccc(CCC2OCC(CN3CCOCC3)O2)cc1` (stereo unspecified), the inhibition was 3.61% (inactive).

Turning to `COC(=O)c1ccc(NC(=S)Nc2cccc(C)n2)cc1`, the inhibition is 1.2% (inactive).

As to `CC(C)(C)OC(=O)C[C@@H]1C/C=C\C[C@@H](CC(=O)N[C@@H](CO)Cc2ccccc2)C(=O)N2CCC[C@H]2COC1=O`, the inhibition was 5.12% (inactive).

Consider `Cc1cccc(NS(=O)(=O)c2ccc(C)c(C(=O)NCC(c3ccccc3)N(C)C)c2)c1` (stereo unspecified), for which the inhibition was 46.2% (active).

Take `Cc1cccc(NS(=O)(=O)c2ccc(C)c(C(N)=O)c2)c1`: the inhibition is -6.17% (inactive).

In the case of `O=C1[C@H]2[C@@H](c3ccc(F)cc3)N3C(=O)N(c4ccc(C(F)(F)F)cc4)C(=O)[C@@]3(Cc3ccccc3)[C@H]2C(=O)N1C1CCCCC1`, the inhibition was -3.09% (inactive).

For the compound `COc1ccc(C(C(=O)NC(C)(C)C)N(Cc2ccc(F)cc2)C(=O)CCC(=O)Nc2cc(C)on2)cc1` (stereo unspecified), the inhibition was 6.66% (inactive).

Regarding `O=C(O)CC(CC(=O)N1CCOCC1)c1ccccc1` (stereo unspecified), the inhibition is -1.3% (inactive).

Turning to `COc1cc(OC)cc(C(=O)NCCCn2ccnc2)c1`, the inhibition was -6.37% (inactive).

Regarding `CCCCN(C(=O)C(CCSC)N1C(=O)c2ccccc2C1=O)c1c(N)n(CCC)c(=O)[nH]c1=O` (stereo unspecified), the inhibition was -8.81% (inactive).

Take `CCOc1cc(C2C(C(=O)OC(C)C)=C(C)NC3=C2C(=O)CCC3)cc([N+](=O)[O-])c1O` (stereo unspecified): the inhibition is -4.98% (inactive).

As to `CC(Sc1nnc(C2CC2)n1C1CC1)C(=O)Nc1ccc(C(N)=O)cc1` (stereo unspecified), the inhibition was -1.4% (inactive).

Take `CCOC(=O)c1c(NC(=O)CSc2nnc(CNc3ccc(C)cc3C)o2)sc(C)c1C`: the inhibition was 3.69% (inactive).

With `O=C(CCc1ccccc1)NNC(=O)COc1ccc(Cl)cc1`, the inhibition is -4.48% (inactive).

`CCCCC(=O)Nc1ccc(C(=O)NCCCn2ccnc2)cc1`: the inhibition was -4.02% (inactive).

Consider `COC(=O)C1=C(C)NC2=C(C(=O)c3ccccc32)C1c1ccc(-c2ccc(C(=O)O)cc2)o1` (stereo unspecified), for which the inhibition is -21.3% (inactive).

For the compound `COCCCNC(=O)C1CCC(CNS(=O)(=O)c2ccc(OC)cc2)CC1` (stereo unspecified), the inhibition was 0.471% (inactive).

For `Cc1ccc(CNC(=O)C2(C(F)(F)F)C/C(=C\Cc3ccccc3)CCCO2)o1` (stereo unspecified), the inhibition was -4.24% (inactive).

Regarding `O=C(Nc1ccccn1)C1CCN(S(=O)(=O)c2ccccc2)CC1`, the inhibition is -4.55% (inactive).

As for `COc1cc(/C=N/N=C(\N)c2nonc2N)cc(OC)c1OC`, the inhibition is 1.13% (inactive).

Take `CC1(C)CC(=O)C(N=Nc2ccc(S(=O)(=O)N3CCCCCC3)cc2)=C(O)C1`: the inhibition was 5.03% (inactive).

For the compound `CCOCCc1c(O)nc(SCC(=O)NCc2ccco2)[nH]c1=O`, the inhibition was -1.62% (inactive).

Regarding `CCOc1cc(CNCc2ccccn2)ccc1OCC(=O)NC(C)(C)C`, the inhibition was -3.19% (inactive).

As to `CC(C)(O)C#Cc1ncc(C(F)(F)F)cc1Cl`, the inhibition was 2.69% (inactive).

`CN1C(=O)c2cccc3c(N)ccc(c23)C1=O`: the inhibition was 16.4% (active).

As for `COC1=CC(=O)OC(C)(c2ccccc2)C1` (stereo unspecified), the inhibition was 1.18% (inactive).

In the case of `CCOC(=O)C1(Cc2ccc(Cl)cc2)CCN(C(=O)C2=NNC(=O)CC2)CC1`, the inhibition is 0.91% (inactive).

`O=C(O)CC(Cn1cnnn1)c1ccccc1` (stereo unspecified): the inhibition is 20.2% (active).

On to `S=C(Nc1cccnc1)Nc1ccccn1`, for which the inhibition was 0.955% (inactive).

As to `Cn1c(CCNS(=O)(=O)c2ccc(F)cc2)nnc1SCc1cccnc1`, the inhibition was -1.02% (inactive).

`O=C1c2ccccc2S(=O)(=O)c2cc(N3CCN(c4ccccn4)CC3)ccc21`: the inhibition is 3.87% (inactive).

Turning to `COc1ccc(C(CNC(=O)c2cc(S(=O)(=O)Nc3cccc(C)c3)ccc2C)N2CCCC2)cc1` (stereo unspecified), the inhibition is -2.75% (inactive).

For the compound `O=C1CC(Cc2ccccc2)C(=O)N1c1ccc(Cl)cn1` (stereo unspecified), the inhibition was -0.813% (inactive).

`Cc1ccc2nc(NC(=O)C3CSC4(C)CCC(=O)N34)sc2c1` (stereo unspecified): the inhibition was -0.772% (inactive).

As to `O=C(/C=C/c1cc2c(cc1Br)OCO2)NCc1ccc(Cl)cc1`, the inhibition is -0.718% (inactive).

As for `O=C(NC(=O)N1CCSCC1)c1c(Cl)cccc1Cl`, the inhibition is -0.262% (inactive).

For `Cc1onc(-c2ccc(Cl)cc2)c1-c1ccnn1S(=O)(=O)c1ccc(Cl)cc1`, the inhibition is -1.71% (inactive).

Take `Cc1cccc2cc3c(N)c(C(=O)N4CCCc5ccccc54)sc3nc12`: the inhibition was -5.05% (inactive).

Take `CN(C(=O)CC1C(=O)NCCN1Cc1ccc(F)cc1Cl)C1CCCCC1` (stereo unspecified): the inhibition was -12.6% (inactive).

`CC(=O)Nc1ccc(S(=O)(=O)NNC(=O)CCc2ccccc2)cc1`: the inhibition was -9.19% (inactive).

In the case of `OC1CSc2nc3ccccc3n2C1` (stereo unspecified), the inhibition is 1.42% (inactive).

Take `Cc1ccccc1CNC(=O)CCC(=O)N1Cc2ccccc2Oc2ncccc21`: the inhibition is 0.575% (inactive).

For `O=C(Cc1ccc(Cl)cc1)NCc1nc(-c2ccccc2)no1`, the inhibition is -0.917% (inactive).

In the case of `Cc1ccnc(NC(=O)C2CCN(S(=O)(=O)c3c(C)c(C)cc(C)c3C)CC2)c1`, the inhibition is -1.09% (inactive).

Turning to `O=C(Nc1ccccn1)C1CCN(S(=O)(=O)c2ccc3c(c2)OCCO3)CC1`, the inhibition is 24.3% (active).

`CCCc1nnc(NC(=O)CCC(=O)NC2CC2)s1`: the inhibition was -3.82% (inactive).

As for `COC(=O)c1ccc(COC(=O)c2c(C)nn(Cc3ccccc3Cl)c2Cl)o1`, the inhibition was 5.7% (inactive).

As to `c1ccc2c(c1)OCCOCCOCCO2`, the inhibition was 1.51% (inactive).

For `COCCOC(=O)c1sc(=S)n(CCOC)c1N`, the inhibition is -0.978% (inactive).

For `O=C1CC(Cc2ccc(Cl)cc2)C(=O)N1c1cc(Cl)ccn1` (stereo unspecified), the inhibition is 40.7% (active).

As for `O=C(NCc1ccncc1)C(=O)NCc1ccco1`, the inhibition was -3.77% (inactive).

On to `CCC1CCc2c(sc(NC(C)=O)c2C#N)C1` (stereo unspecified), for which the inhibition is -1.96% (inactive).

Consider `COc1ccc(C2/C=C\CN(S(=O)(=O)c3cccs3)CC(=O)N2Cc2ccc(F)cc2)cc1` (stereo unspecified), for which the inhibition is -0.104% (inactive).

As to `O=C(Nc1cccc(S(=O)(=O)N2CCOCC2)c1)C12CC3CC(CC(C3)C1)C2`, the inhibition is 1.77% (inactive).

On to `O=S(=O)(Nc1ccccc1)c1ccc(NS(=O)(=O)c2cccs2)cc1`, for which the inhibition was -1.45% (inactive).

For the compound `Cc1nc2ccccn2c1C(=O)NN=C1CCN(C)CC1`, the inhibition was -3.6% (inactive).

As for `O=C(CSc1n[nH]c(-c2cccs2)n1)N1CCCCC1`, the inhibition was -2.81% (inactive).

In the case of `CCCN(CC(=O)Nc1ccccc1OC)C(=O)CCC(=O)c1ccc(F)cc1`, the inhibition was -3.76% (inactive).

For `S=c1nc2ccccc2c2nc(-c3cccnc3)[nH]n12`, the inhibition is -0.541% (inactive).

With `COc1ccc(/C=N/Nc2ncnc3sc4c(c23)CCCC4)cc1O`, the inhibition was -9.16% (inactive).

Turning to `Cn1nc(-c2ccccc2)c(CSc2cccc(Cl)c2)c1Cl`, the inhibition is 1.6% (inactive).

With `CCCNc1c(N)c(=O)c1=O`, the inhibition was -1.65% (inactive).

For `COc1ccc(S(=O)(=O)Nc2ccccc2C(=O)N2CCCC2)cc1C`, the inhibition was -0.35% (inactive).

Take `Oc1ccc(-c2nc3ccccc3nc2-c2ccc(O)cc2O)c(O)c1`: the inhibition is 5.29% (inactive).

Consider `CC(O)c1ccc(OCCN(C)c2ccccn2)cc1` (stereo unspecified), for which the inhibition is 2.21% (inactive).

Consider `COc1ccc(S(=O)(=O)N2C[C@H]3CON(C)[C@H]3C[C@H]2c2cccc(Br)c2)cc1`, for which the inhibition was -1.34% (inactive).

Regarding `CC(C)C(NS(=O)(=O)c1cccs1)C(=O)Nc1nc(C(C)(C)C)cs1` (stereo unspecified), the inhibition is 1.11% (inactive).

`CCCC1OC23CCCCC2C(C#N)(C#N)C1(C#N)C(=N)O3` (stereo unspecified): the inhibition is 20.6% (active).

With `CSCCC(NC(=O)COc1ccccc1)C(=O)N1CCN(c2cccc(C(F)(F)F)c2)CC1` (stereo unspecified), the inhibition was 1.75% (inactive).

As for `Cc1ccc(S(=O)(=O)N2[C@@H](c3cccc4ccccc34)C(C(=O)O)=C[C@H]2C(C)(C)C)cc1`, the inhibition was 6.06% (inactive).

With `CN(C)C(=S)N=c1ssc(=S)n1Cc1ccco1`, the inhibition is -0.0433% (inactive).

Consider `N#CCc1c[nH]c2ccc([N+](=O)[O-])cc12`, for which the inhibition is 0.344% (inactive).

On to `O=C(C[n+]1cc(Br)cc2ccccc21)c1ccc(F)cc1`, for which the inhibition was -7.79% (inactive).

With `COC(=O)Cc1c(-c2[nH]c3ccccc3c2CC(=O)OC)[nH]c2ccccc12`, the inhibition was -0.936% (inactive).

In the case of `CC(OC(=O)c1ccccc1OCc1ccc(Cl)cc1)C(N)=O` (stereo unspecified), the inhibition was -6.61% (inactive).

For `c1ccc(CN=C2Nc3ccccc3CS2)nc1`, the inhibition was -0.423% (inactive).

`CCCC(=O)Nc1ccc(C(=O)NCCCn2ccnc2)cc1`: the inhibition is 6% (active).

For `COc1cccc(NC(=O)CN(C)C(C)C(=O)Nc2ccc(C#N)cc2)c1` (stereo unspecified), the inhibition is 4.55% (inactive).

Take `CCS(=O)(=O)Nc1ccc(C(=O)NCCSc2ccccc2)cc1`: the inhibition is -1.14% (inactive).

Consider `CCN1CCC(O)(/C=C/c2ccc(C)cc2)C(C(=O)/C=C/c2ccc(C)cc2)C1` (stereo unspecified), for which the inhibition is -56.9% (inactive).

`O=C(OCC(=O)N(CCc1ccccc1)Cc1ccccc1)c1ccccc1[N+](=O)[O-]`: the inhibition was 1% (inactive).

With `CC(C)(C)Nc1nc(-c2ccccn2)nc2ccccc12`, the inhibition is -3.56% (inactive).

Regarding `CCN(CC)CC(=O)Nc1nn(-c2ccccc2)nc1C(N)=O`, the inhibition was -0.843% (inactive).

Turning to `Cc1nnc(SC(C)C(=O)Nc2ccc(S(=O)(=O)NC3CCCCC3)cc2)s1` (stereo unspecified), the inhibition was -0.0585% (inactive).

As for `C=CCOC(=O)N1CCC2CC1c1cc(-c3ccc(OC)cc3)ccc12` (stereo unspecified), the inhibition was -0.448% (inactive).

On to `COC(C[C@H](O)CC(=O)COCc1ccccc1)OC`, for which the inhibition is -0.107% (inactive).

In the case of `COc1cc(OC)c(S(=O)(=O)Nc2ccccc2C(=O)O)cc1S(=O)(=O)Nc1ccccc1C(=O)O`, the inhibition is 15.6% (active).

For `CCN1/C(=C\c2ccc3ccccc3[n+]2CC)Sc2cc(C)ccc21`, the inhibition is 15.5% (active).

For the compound `CC(C)C[C@H](NC(=O)C1CCC(CNC(=O)[C@@H]2CCCN2C(=O)OC(C)(C)C)CC1)C(=O)O` (stereo partly specified), the inhibition was 0.427% (inactive).

On to `CCCN(CCC)C(=O)C1c2ccccc2Oc2ccccc21`, for which the inhibition was 56.3% (active).

As for `Oc1ccc2ccc3cccc[n+]3c2c1`, the inhibition was 128% (active).

For the origin of these results see PubChem BioAssay AID504523 (Broad Institute, 2011).
